Shown are actives, neighbours in structure and some others; about 3.3% of the full set was active somewhere.
rCAG RNA binder: binders of r(CAG) RNA repeats, primary screen, biochemical, fluorescence; r(CAG) RNA repeat, TO-PRO-1 dye displacement fluorescence; inhibition, % at 3 µM; actives 1.3% (n = 370,000); AID 651821, 2012;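 active = inhibition above the plate cutoff, the mean of all test compounds on that plate plus 3 SD, cut at about 35% in these data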;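 note: 0% = DMSO alone and 100% = 100 µM mitoxantrone as full dye displacement; higher means more dye released from RNA so lower well fluorescence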
ABHD5 PLIN5 PPI: ABHD5-PLIN5 interaction inhibitors, primary screen, cell lysate, split luciferase complementation, luminescence; AID 602281, 2012; inhibition, % at 4 µM; Perilipin-5 (Homo sapiens) + 1-acylglycerol-3-phosphate O-acyltransferase ABHD5 (Homo …; Split G. princeps luciferase complementation, 4 h; actives 0.78% (n = 360,000);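 active = inhibition above the mean inhibition across every tested compound plus 3 SD, cut at about 22% in these data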;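 note: 0% = DMSO only wells and the 100% control is not disclosed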
TLR9-MyD88 block: inhibitors of TLR9-MyD88 association in cells, primary screen, cell-based, CHO, BLA complementation, fluorescence | actives 0.21% (n = 340,000) | CCF4 FRET ratio | inhibition, % at 4.98 µM | Toll-like receptor 9 (Homo sapiens) + Myeloid differentiation primary response protein … | AID 504734, 2011;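 active = inhibition above the mean over all tested compounds plus 3 SD, cut at about 21% in these data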;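 note: 0% = DMSO only wells and 100% = clavulanate BLA inhibitor control wells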
TLR4-MyD88 BLA: inhibitors of TLR4-MyD88 association in cells, primary screen, cell-based, HeLa CL3-4, BLA complementation, FRET ratio; inhibition, % at 8.4 µM; HeLa CL3-4 TLR4/MyD88 BLA complementation; actives 0.18% (n = 200,000); Toll-like receptor 4 (Homo sapiens) + Myeloid differentiation primary response protein …; in the data active = inhibition above about 25%;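 note: 0% = vehicle and 100% = reference inhibitor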
Target sequence (O00206 whole entry, looked up): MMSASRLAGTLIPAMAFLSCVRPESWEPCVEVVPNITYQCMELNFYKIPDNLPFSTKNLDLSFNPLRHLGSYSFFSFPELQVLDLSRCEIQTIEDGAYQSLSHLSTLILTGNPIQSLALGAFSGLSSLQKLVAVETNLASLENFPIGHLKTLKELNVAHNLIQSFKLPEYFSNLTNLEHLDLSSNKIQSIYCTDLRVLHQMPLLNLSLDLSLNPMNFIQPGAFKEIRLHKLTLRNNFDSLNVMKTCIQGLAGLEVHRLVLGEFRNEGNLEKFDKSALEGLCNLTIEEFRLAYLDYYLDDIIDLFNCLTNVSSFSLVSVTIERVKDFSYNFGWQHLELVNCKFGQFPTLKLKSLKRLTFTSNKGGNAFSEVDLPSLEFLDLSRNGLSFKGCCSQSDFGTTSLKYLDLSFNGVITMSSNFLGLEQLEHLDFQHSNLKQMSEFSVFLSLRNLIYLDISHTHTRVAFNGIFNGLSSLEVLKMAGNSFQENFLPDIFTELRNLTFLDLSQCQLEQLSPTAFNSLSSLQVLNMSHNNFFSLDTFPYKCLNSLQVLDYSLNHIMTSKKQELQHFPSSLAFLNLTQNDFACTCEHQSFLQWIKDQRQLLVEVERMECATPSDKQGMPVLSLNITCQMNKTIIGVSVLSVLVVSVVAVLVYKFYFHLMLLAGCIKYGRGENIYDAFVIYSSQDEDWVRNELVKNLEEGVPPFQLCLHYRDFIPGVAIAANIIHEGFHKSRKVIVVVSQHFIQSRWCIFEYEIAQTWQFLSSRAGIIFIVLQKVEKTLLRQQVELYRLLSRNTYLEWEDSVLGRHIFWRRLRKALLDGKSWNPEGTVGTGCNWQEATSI
Target sequence (Q99836 whole entry, looked up): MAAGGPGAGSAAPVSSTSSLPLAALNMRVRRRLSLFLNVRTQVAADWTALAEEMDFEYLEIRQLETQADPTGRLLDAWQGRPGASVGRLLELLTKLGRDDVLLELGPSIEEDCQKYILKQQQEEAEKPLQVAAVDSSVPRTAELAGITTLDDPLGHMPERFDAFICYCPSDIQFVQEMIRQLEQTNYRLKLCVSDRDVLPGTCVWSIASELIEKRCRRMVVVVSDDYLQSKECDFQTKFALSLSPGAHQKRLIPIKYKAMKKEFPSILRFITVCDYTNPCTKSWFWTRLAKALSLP
PRMT1 FP inh: PRMT1 methyltransferase inhibitors, primary screen, biochemical, fluorescence polarization | recombinant PRMT1, activity-based probe fluorescence polarization | Protein arginine N-methyltransferase 1 (Homo sapiens), Q99873 | inhibition, % at 2.79 µM | AID 652257, 2013 | actives 1.3% (n = 370,000);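 active = inhibition above about 21% made by adding two undisclosed values, limit read from the data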
NOD2-RIPK2 inh: NOD2-RIPK2 binding disruptors in cells, primary screen, fluorescence, CHO cells, BLA complementation; CCF4 ratio; actives 0.38% (n = 360,000); Receptor-interacting serine/threonine-protein kinase 2 (Homo sapiens), O43353; inhibition, % at 4.98 µM; in the data active = inhibition above about 21%;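 note: 0% = vehicle only and 100% = reference blocker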
rCAG binder conf: small molecules binding CAG repeat RNA – biochemical, fluorescence, confirmation. shares compounds with rCAG RNA binder. r(CAG) RNA repeat, TO-PRO-1 dye displacement fluorescence. inhibition, % at 3 µM. actives 70% (n = 4,300). AID 652065, 2013;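 active = inhibition above a per-plate cutoff, the mean inhibition of sample wells plus 3 SD, cut at about 35% in these data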;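 note: loss of TO-PRO-1 fluorescence as compound displaces dye from 1x1 AA loop RNA; 0% = DMSO only wells and 100% = 100 µM mitoxantrone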
dCAG dye counter: displacement of TO-PRO-1 from CAG DNA duplex, counter-screen for rCAG RNA repeat binder project, biochemical, fluorescence, TO-PRO-1 dye, d(CAG) DNA oligo | shares compounds with rCAG RNA binder | d(CAG) DNA oligo TO-PRO-1 dye displacement | inhibition, % at 3 µM | actives 94% (n = 4,300);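 active = inhibition above its plate's cutoff, the mean test-well inhibition plus 3 SD, cut at about 4.8% in these data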;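 note: 0% = DNA dye mix with DMSO and 100% = 100 µM mitoxantrone; hits displace the dye from DNA and so lower well fluorescence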
Active calls of the source: *; nt = no result given.

SMILES	rCAG RNA binder	ABHD5 PLIN5 PPI	TLR9-MyD88 block	TLR4-MyD88 BLA	PRMT1 FP inh	NOD2-RIPK2 inh	rCAG binder conf	dCAG dye counter
O=C(O)CCn1cc(C2CC(c3ccccc3)=NN2c2ccccc2)c(-c2ccccc2)n1 (centres undefined)	55*	-3	3	-3	1	4	62*	22*
CN1C(=O)c2ccccc2Sc2ccc(NC(=O)N3CCCC3)cc21	2	9	2	-14	-2	2	nt	nt
O=C1c2cc(O)cc(O)c2C(=O)c2c1cc(O)c([C@@H](CO)CCO)c2O	53*	7	7	nt	13	-3	44*	19*
CCC(Sc1nccn1C)C(=O)Nc1nnc(C)s1 (centres undefined)	2	0	-1	-1	-2	-11	nt	nt
CCCCOc1ccc(-c2c(C(=O)Nc3ccccc3)c(C)[nH]c(=S)c2C#N)cc1	60*	-4	-21	2	23*	1	36*	16*
COc1ccc(C(=O)NNC(=S)NC(=O)c2cc(-c3ccccc3)nc3ccccc23)cc1	65*	0	3	-4	4	1	79*	33*
NC(Cc1ccc(C(F)(F)F)cc1)c1csc(NC(=O)Nc2ccccc2)n1 (centres undefined)	35*	-4	nt	nt	8	0	16	7.5*
CC(C)(C)OC(=O)C[C@H]1C/C=C\C[C@H](CC(=O)NCCO)C(=O)N[C@@H](c2ccccc2)COC1=O	-7	1	-11	nt	-6	-3	nt	nt
Cc1nc2ccc(NC(=O)c3cc([N+](=O)[O-])cc([N+](=O)[O-])c3Cl)cc2s1	94*	56*	-9	3	15	4	55*	22*
O=C(c1nc2ccccn2c1CN1CCCC(OCc2ccccc2)C1)N1CCCC1 (centres undefined)	-7	0	-4	7	-1	0	nt	nt
CC[C@@H](C)[C@H](NC(=O)Cc1c(C)c2cc3c(C)c(C)oc3c(C)c2oc1=O)C(=O)O	37*	6	-6	nt	-1	-1	34	7.1*
CC(=O)NS(=O)(=O)c1ccc(N=c2ssc3c2-c2cc(C)ccc2NC3(C)C)cc1	48*	-4	-4	-14	1	-6	45*	16*
Cc1cc(C(=O)Nc2ncn(Cc3ccc(F)cc3)n2)ccc1[N+](=O)[O-]	-1	8	-9	nt	7	-10	nt	nt
O=C(COc1ccc(Br)cc1)N(Cc1ccco1)C1CCS(=O)(=O)C1 (centres undefined)	-5	4	2	nt	-3	-6	nt	nt
CCN(CC)CCNC(=O)C1c2cc(OC)c(OC)cc2C(=O)N(C)C1c1cccs1 (centres undefined)	-7	-5	-10	-7	5	-7	nt	nt
Cc1cccc(NC(=O)CN2C(=O)S/C(=C\c3ccc(O)c([N+](=O)[O-])c3)C2=O)c1	83*	1	11	-23	5	-5	57*	20*
COc1ccc(-c2nn(-c3ccccc3)cc2/C=C(\CC(=O)O)c2nc3ccccc3s2)cc1OC	53*	4	-2	4	5	-13	64*	22*
Cc1ccc([C@@H]2CC=C(C(=O)O)[C@H](c3cccc(Cl)c3)N2S(=O)(=O)c2ccccc2C)cc1	82*	-1	-3	nt	-8	-1	77*	43*
COc1ccc(OCC(=O)NC(=S)Nc2ccc(S(=O)(=O)Nc3cc(OC)nc(OC)n3)cc2)cc1	52*	0	2	-2	-3	-7	53*	20*
O=C1NC(=O)/C(=C\c2ccccc2OCc2ccccc2)S1	69*	3	-15	-16	4	-6	58*	20*
O=C1OC(c2ccc3ccccc3c2O)(c2ccc3ccccc3c2O)c2ccccc21	63*	-6	-12	nt	20	1	70*	35*
Cc1ccc(NC(=O)CN2C(=O)S/C(=C/c3ccc(O)c([N+](=O)[O-])c3)C2=O)cc1C	94*	4	-7	-6	2	-2	80*	46*
CCn1c2ccccc2c2cc(C=Nn3c(-c4ccccc4C)n[nH]c3=S)ccc21	49*	nt	nt	nt	23*	nt	56*	23*
N=C1/C(=C\c2ccc(-c3cccc(C(=O)O)c3)o2)C(=O)N=C2SC=C(c3ccccc3)N12	86*	0	-5	nt	22*	4	91*	70*
COc1ccccc1NS(=O)(=O)c1cccc(NC(=O)CCNC(=O)c2ccccc2OC)c1	5	-6	3	nt	1	1	nt	nt
SMILES	rCAG RNA binder	ABHD5 PLIN5 PPI	TLR9-MyD88 block	TLR4-MyD88 BLA	PRMT1 FP inh	NOD2-RIPK2 inh	rCAG binder conf	dCAG dye counter
CCOC(=O)C1CCCN(C/C(O)=C(\C#N)c2nc(-c3ccc(Cl)cc3)cs2)C1 (centres undefined)	35*	1	-3	-6	-2	-6	58*	17*
CC1(c2nnnn2-c2ccc3c(c2)OCCO3)CCC(=O)N1C1CCN(Cc2ccccc2)CC1 (centres undefined)	1	-2	nt	nt	-2	-2	nt	nt
CC(C)(C)C(=O)Nc1ccc(C(=O)Nc2cc(NC(=O)c3ccc(NC(=O)C(C)(C)C)cc3)cc(C(=O)O)c2)cc1	44*	-3	-2	nt	-5	0	67*	30*
CC(=O)Nc1ccc(S(=O)(=O)CC(=O)CS(=O)(=O)c2ccc(NC(C)=O)cc2)cc1	39*	8	2	nt	9	-2	8	4
CCc1ccc(C(=O)Nc2cccc(-c3nn[nH]n3)c2)s1	15	-6	4	nt	-2	-11	nt	nt
O=C(Cn1ccc2ccccc2c1=O)NCC(=O)N1CCCCC1	0	-4	-6	nt	0	-18	nt	nt
CCC(C)NC(=O)C1CCCN(S(=O)(=O)c2ccc3c(c2)CC(C)N3C(=O)C2CC2)C1 (centres undefined)	1	-2	4	nt	-3	-22	nt	nt
C/C(=N\Nc1ccc(Cl)c(C(=O)O)c1)c1ccc(Br)s1	43*	1	3	nt	6	0	48*	13*
CCOC(=O)c1ccc(NC(=O)CSc2nc3c(c(=O)n2C)SC(C)C3)cc1 (centres undefined)	5	6	-3	-2	3	-1	nt	nt
O=C(/C=C/c1ccccc1)Nc1ccc(Cl)cn1	2	-3	0	-4	-2	-7	nt	nt
Cc1ccc(-c2n[nH]c3c2C(c2ccccc2)N(c2ccc(C(=O)O)cc2)C3=O)cc1 (centres undefined)	45*	1	-1	nt	8	-13	26	6.2*
COc1ccc(-c2nc3ccc(Cl)cn3c2Cc2ccccc2)cc1OC	24	-1	nt	nt	1	6	nt	nt
CCOc1ccc(NC(=O)COC(=O)C2C3CC4OC(=O)C2C4C3)cc1 (centres undefined)	16	-3	-7	nt	1	-9	nt	nt
